Source: PubChem
The list is not random: actives were taken first. Their share in the collection is about 2.9%.
TRPML1 inh: qHTS for Inhibitors of the Human Mucolipin Transient Receptor Potential 1 (TRPML1); Mucolipin-1 (Homo sapiens), Q9GZU1; TRPML1-inducible cells, Ca2+ dye fluorescence, FDSS; active compounds read low; inhibition of EC80 agonist-evoked calcium signal; activity change, negative = inhibition, % (test concentration not listed); actives 0.02% (n = 390,000); AID 624415, 2012; in the data active means activity change below about -50%; inconclusive means between about -30% and that limit;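 further: stimulus is agonist 54-4 at its EC80 concentration; on the % scale 0 is the no-effect control and ±100 the full control effect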
Target sequence (Q9GZU1 whole entry, looked up): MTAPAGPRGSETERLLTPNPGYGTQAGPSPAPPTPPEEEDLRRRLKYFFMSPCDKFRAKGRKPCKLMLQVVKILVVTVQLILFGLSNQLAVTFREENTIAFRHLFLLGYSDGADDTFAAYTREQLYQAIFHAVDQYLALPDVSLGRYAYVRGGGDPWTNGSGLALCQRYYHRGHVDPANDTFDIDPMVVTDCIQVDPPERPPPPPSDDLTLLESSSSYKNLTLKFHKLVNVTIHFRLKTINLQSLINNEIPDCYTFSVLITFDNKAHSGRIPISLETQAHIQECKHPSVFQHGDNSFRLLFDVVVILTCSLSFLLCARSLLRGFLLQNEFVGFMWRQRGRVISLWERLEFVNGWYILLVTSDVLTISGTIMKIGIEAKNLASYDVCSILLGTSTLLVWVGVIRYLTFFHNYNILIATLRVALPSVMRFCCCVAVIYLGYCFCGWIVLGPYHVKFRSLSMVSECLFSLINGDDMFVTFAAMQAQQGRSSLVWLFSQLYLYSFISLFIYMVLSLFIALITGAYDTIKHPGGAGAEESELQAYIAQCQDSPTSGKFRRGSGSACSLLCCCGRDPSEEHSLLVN
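Tet-induced TRPML1-DL cells loaded with Ca8 no-wash calcium dye were read kinetically on FDSS. Compound addition was followed by EC80 agonist 54-4 (4 uM final); inhibition was read over 110 s.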
DRD3 agonist: qHTS of D3 Dopamine Receptor Agonist: qHTS; actives 0.58% (n = 410,000); max activation, %; D3R DiscoveRx beta-arrestin cells, luminescence, 90 min; in the data active means max activation above about 30%; further: 0% is about no effect
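Cells at 1500/well, incubated overnight, then treated with pinned compounds (dopamine as control) for 90 min at 37 degrees C. DiscoveRx reagent added for 30 - 60 minutes at room temperature; luminescence read.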
DRD3 antagonist: qHTS of D3 Dopamine Receptor Antagonist: qHTS. D(3) dopamine receptor (Homo sapiens), P35462. D3R cells, DiscoveRx beta-arrestin luminescence, antagonist mode; active compounds read low. max response, negative = inhibition, %. actives 2.5% (n = 360,000); in the data active means max response below about -50%; inconclusive means no clear call, values can overlap the other calls; further: on the % scale 0 is the no-effect control and ±100 the full control effect
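Cells plated overnight at 1500 cells/well, then exposed to library compounds with dopamine controls for 90 minutes at 37 degrees C. DiscoveRx reagent added for 30–60 minutes at room temperature; luminescence read, quantitative HTS format.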
TRPML1 ag: qHTS for Agonists of the Human Mucolipin Transient Receptor Potential 1 (TRPML1) | activation, % (concentration not given with the values) | TRPML1-expressing cells, Ca2+ dye fluorescence, FDSS | AID 624414, 2012 | actives 0.12% (n = 410,000); in the data active means activation above about 50%; inconclusive means mostly about 30% to 49%; further: 0% is about no effect
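Kinetic FDSS Ca2+ read in Tet-induced TRPML1-DL cells (ABD Ca8 dye plus quencher, 45-90 min RT loading): baseline, then compound, then 110 s agonist window; EC80 agonist 54-4 at 4uM final added afterwards for a 110 s antagonist window.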
* hit, by the source's call; ? = inconclusive; / = not tested or not shown.

SMILES	TRPML1 inh	DRD3 agonist	DRD3 antagonist	TRPML1 ag
Cc1cc(N2CCN(C3CCCCC3)CC2)nc2cccc(O)c12	-1	-10	-84*	-1
CC(C)(C)c1nc(CN2CCOCC2)cc(CN2CCOCC2)c1O	-2	-3	-70*	0
CN(CCCOc1ccccc1Br)Cc1ccccc1	?	-17	-98*	2
O=C(O)c1cc(O)ccc1N=Nc1ccccc1	-2	-3	-21	-1
CC1(C)CC(=O)C2=C(C1)NC(Nc1nc3ccccc3o1)=NC2c1cccc(F)c1 (stereo not given)	/	/	/	-1
O=C(Nc1ccccc1Br)c1cnn2c1NC(=C1CC1)C=C2C(F)F	/	/	/	-1
COC(=O)c1sccc1NC(=O)CSc1ccccc1NS(=O)(=O)c1ccccc1Cl	28	6	-28	7
O=C(N1CCN(Cc2ccc3c(c2)OCO3)CC1)C12CC3CC(CC(C3)C1)C2	-6	-30	-64*	0
O=C(Nc1cccc(Cl)c1)NC1CC2CCC(C1)N2Cc1ccco1 (stereo not given)	15	-2	-67*	1
COc1cc2c(cc1OC)n(CC(=O)c1cc(C)ccc1C)c(=O)n1nc(CCn3nc(C)cc3C)nc21	0	2	/	1
CC(CNCC1CCCO1)COc1ccccc1 (stereo not given)	-6	-18	-79*	-1
Oc1ccc(N=Nc2ccccc2C(F)(F)F)c2cccnc12	2	-17	-124*	0
CC[C@@]12C(=O)N(c3ccc(OC)cc3)C(=O)N1[C@H](c1cccc(C)c1)[C@@H]1C(=O)N(Cc3ccccc3)C(=O)[C@@H]12	-8	45*	7	0
COc1ccc(CC(O)CC2c3c(cc4c(c3OC)OCO4)CCN2C)cc1 (stereo not given)	-16	-20	-69*	1
COc1ccnc(Oc2ccccc2)c1C(=O)N/C=N/OCc1ccc(F)cc1Cl	3	46*	5	5
Cc1ccc(S(=O)(=O)N2CCN(C(=O)CN3CCCSc4ccccc43)CC2)cc1	41	-12	-55*	0
CC1(C)CC(=O)C(C=Nc2ccccc2Sc2ccccc2)=C(O)C1	4	-18	-54*	1
O=C(Nc1cccc(C(=O)OCc2cc(=O)n3c4c(sc3n2)CCCC4)c1)c1cccc(F)c1	46	0	/	1
CCC1CCCCN1CCCCOc1cccc(Cl)c1 (stereo not given)	24	-21	-96*	1
COc1cc2sc3cc(NCc4ccc5c(c4)OCO5)ccc3c(=O)c2cc1OC	35	41*	66	1
CCCS(=O)(=O)N1CCCC(C(=O)NCCCN2CCN(c3ccccc3F)CC2)C1 (stereo not given)	1	31*	-53*	-1
Oc1c(Br)cc(Br)cc1C=Nc1ccc2c(c1)OCO2	55	2	-128*	0
Cn1cc(/C=C/c2ccnc3ccccc23)c2ccccc21	/	/	/	11
COc1ccc(C)c(NC(=O)C2CC(=O)NC3=C2C(=O)CCC3)c1 (stereo not given)	-5	-5	-9	0
CSc1nc(-c2ccccc2)[nH]c(=S)c1C(C)=O	-18	-8	-93*	0
SMILES	TRPML1 inh	DRD3 agonist	DRD3 antagonist	TRPML1 ag
CCCCC(=O)N(Cc1ccc(-c2ccccc2-c2nn[nH]n2)cc1)[C@@H](C(=O)O)C(C)C	/	-9	/	/
COc1ccc(Cn2c(CO)cnc2SCc2ccc(F)cc2)cc1	-11	-1	/	3
CCN(CCCNC(=O)CN1N=C(c2ccccc2)CCC1=O)c1cccc(C)c1	6	41*	/	-1
CNCCOc1ccccc1OC(C)C	-9	-17	-79*	0
O=C(Cc1ccc(Cl)cc1)NO	/	/	/	-1
COc1ccccc1NC(=O)CSc1nnc(NC(=O)Nc2ccc(C)cc2)s1	3	1	/	1
COc1ccc(C)cc1NC(=O)c1cc(S(=O)(=O)NCCC2=CCCCC2)ccc1F	-7	5	/	1
O=C1CSC(=S)N1c1cccc(F)c1	-9	8	4	0
Nc1cc(CN2C(=O)c3ccccc3C2=O)cc(Cl)c1O	-2	31*	10	0
Nc1cc([N+](=O)[O-])ccc1Nc1ccc(O)cc1	-4	-6	-55*	0
COc1ccc(CCNCc2c(C(=O)O)c(C)n(Cc3c(F)cccc3Cl)c2C)cc1OC	-15	1	/	0
COc1ccc(S(N)(=O)=O)cc1C(=O)NCCCN1CCN(c2cccc(Cl)c2)CC1	10	5	-50*	1
CCCSc1cc(NCCOC(=O)CCC)c([N+](=O)[O-])c2nonc12	6	1	-14	4
Cc1ccccc1OCC(=O)NCC(C)NC(=O)COc1ccccc1C (stereo not given)	/	/	/	-1
CC(CC(c1ccccc1)c1ccccc1)NC(C)(C)C (stereo not given)	/	-1	/	/
CCCN1CNc2c(c(=O)[nH]c(=S)n2CCc2ccc(OC)cc2OC)C1	/	/	/	-1
COc1cc(OC)c2c(c1)C(=O)OC2c1cc(OC)c(OC)cc1C (stereo not given)	/	/	/	-1
CN(C)CCNc1oc(-c2ccccc2Cl)nc1S(=O)(=O)c1ccccc1	-2	-15	-1	0
COc1ccccc1C(=O)Nc1ccnn1C1CCN(Cc2cn(C)c3ccccc23)CC1	9	2	2	0
Cc1cc(/C=C2\C=Cc3ccccc32)cc(C)c1N	/	/	/	0
CCCCCCN1CCN(C2CN(Cc3ccccc3)S(=O)(=O)C2)CC1 (stereo not given)	/	-15	-94*	-1
Cc1ccc(NC(=O)Cn2nc(C)c([N+](=O)[O-])c2C)cc1Cl	23	-14	-55*	-1
O=C(Nc1cccc2cccnc12)c1ccc(Br)cc1	1	/	/	2
COc1cc(OC)c(OC)cc1CNCC1COc2ccccc2O1 (stereo not given)	-10	-10	0	0
